About 380 (29%) of roughly 1,300 compounds were called active. Roughly 37% stayed inconclusive and do not appear here. The call rests on the fitted dose curve; in most records, active means well fitted inhibition curve with a large enough effect; inconclusive means small, poorly fitted or top-dose-only effect; inactive means flat fitted curve, though single readings scatter. The list shows a part of the results.
On the % scale 0 is the no-effect control and ±100 the full control effect; potency means the concentration at half of the fitted maximal effect.

Chain of Thyrotropin receptor (Homo sapiens) (P16473 whole entry, looked up): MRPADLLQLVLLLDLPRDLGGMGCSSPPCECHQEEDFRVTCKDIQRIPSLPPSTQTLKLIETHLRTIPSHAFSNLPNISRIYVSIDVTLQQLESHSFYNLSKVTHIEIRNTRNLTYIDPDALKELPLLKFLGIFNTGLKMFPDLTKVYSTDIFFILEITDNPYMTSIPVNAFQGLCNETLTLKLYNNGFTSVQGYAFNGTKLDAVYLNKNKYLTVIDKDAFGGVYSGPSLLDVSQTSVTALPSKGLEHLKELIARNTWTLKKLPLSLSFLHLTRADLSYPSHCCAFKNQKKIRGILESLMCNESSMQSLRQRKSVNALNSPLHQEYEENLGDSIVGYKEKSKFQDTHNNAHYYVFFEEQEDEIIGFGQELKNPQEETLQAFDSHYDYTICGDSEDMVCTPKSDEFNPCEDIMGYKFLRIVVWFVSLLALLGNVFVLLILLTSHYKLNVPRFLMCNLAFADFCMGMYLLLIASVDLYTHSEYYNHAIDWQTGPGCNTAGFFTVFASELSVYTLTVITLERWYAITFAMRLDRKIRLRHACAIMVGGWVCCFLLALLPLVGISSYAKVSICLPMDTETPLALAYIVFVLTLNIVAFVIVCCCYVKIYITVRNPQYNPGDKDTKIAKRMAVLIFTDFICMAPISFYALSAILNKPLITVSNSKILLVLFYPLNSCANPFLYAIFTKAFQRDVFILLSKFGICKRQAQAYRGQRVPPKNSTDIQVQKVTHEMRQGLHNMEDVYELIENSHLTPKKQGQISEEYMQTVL

The assay addresses Thyrotropin receptor (Homo sapiens) (UniProt P16473). Briefly: qHTS for antagonists of the Thyroid Stimulation Hormone Receptor: Hit Validation in Primary Screen. Further: nearly all actives have a fitted effect of over 80% in size.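 On activity change, negative = inhibition: cells stimulated with TSH at EC80 of 4 nM during compound exposure; cAMP by competitive HTRF where cellular cAMP lowers the 665 nm FRET signal.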 To be noted: TSHR-expressing cells, cAMP antagonist mode; series mostly up to 58 µM; activity change, negative = inhibition: at the top concentration. The essentials:
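Competitive HTRF detected cAMP in lysates of TSHR cells, read 30 minutes after antibody and d2 addition at room temperature. Before lysis, cells had 2 hours at 37 deg C with compound plus EC80 TSH, 4nM final.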
On the technique in general: qHTS replaces the single test concentration by a dilution series.
For `CCn1nc(C)c(CN2CCCC(CNS(=O)(=O)c3ccc(OC)cc3)C2)c1C` (configuration not stated), the “activity change, negative = inhibition” value was -7.72% (inactive).

With `Cc1ccc(-c2nc3ccc(C(=O)O)cc3nc2-c2ccc(C)cc2)cc1`, the Potency was 23.9 µM (active).

With `Cc1ccc(S(=O)(=O)NCCNS(=O)(=O)c2ccc(C)cc2)cc1`, the “activity change, negative = inhibition” value was -7.12% (inactive).

Turning to `CCc1nnc(NS(=O)(=O)c2ccc(NC(=O)COc3ccc4ccccc4c3)cc2)s1`, the “activity change, negative = inhibition” value is -8.82% (inactive).

For `Fc1cccc(Cl)c1CNCc1cccnc1`, the “activity change, negative = inhibition” value is -6.25% (inactive).

As to `COC(=O)CN1C(=O)COc2ccc(S(=O)(=O)N3CCCC3)cc21`, the “activity change, negative = inhibition” value is -2.77% (inactive).

For `COc1ccc(/C=N/n2c(C)nnc2C)c(OC)c1OC`, the “activity change, negative = inhibition” value is -9.42% (inactive).

For the compound `O=C(Oc1c(Br)cc([N+](=O)[O-])cc1Br)c1cccnc1`, the Potency was 4.26 µM (active).

Consider `C1=C(CCNc2ncnc3c2[nH]c2ccccc23)CCCC1`, for which the Potency was 23.9 µM (active).

Consider `CCOC(=O)c1c(NC(=O)/C=C/C(=O)O)sc(C)c1-c1ccc(C)c(C)c1`, for which the Potency was 23.9 µM (active).

On to `COc1ccc(CCNC(=O)c2cccc3c2C(=O)N(C2CCCCC2)C3)cc1OC`, for which the “activity change, negative = inhibition” value was -8.96% (inactive).

Consider `CCN1C(=NCc2ccc(OC)cc2)N[C@@H](CCc2ccccc2)[C@H](C(=O)NCc2ccc(OC)cc2)[C@H]1C`, for which the “activity change, negative = inhibition” value was -6.54% (inactive).

In the case of `CC(=O)N1CCc2cc(Br)cc(S(=O)(=O)N3CCC(C(=O)O)CC3)c21`, the “activity change, negative = inhibition” value was -11.2% (inactive).

Take `c1ccc(C(c2nnnn2Cc2ccco2)N2CCN(c3nc4ccccc4s3)CC2)cc1` (configuration not stated): the “activity change, negative = inhibition” value was -5.7% (inactive).

For `Cc1c(C(=O)Nc2ccc3c(c2)OCCO3)sc2nc(-c3ccccc3)cn12`, the Potency was 30.1 µM (active).

As to `COCCNc1oc(Cc2cccc3ccccc23)nc1C#N`, the “activity change, negative = inhibition” value is -5.82% (inactive).

For the compound `COc1ccc(CC(=O)Oc2cc(C)ccc2C)cc1`, the “activity change, negative = inhibition” value was -12.9% (inactive).

Take `Cc1ccc(NC(=O)Nc2ccc3c(c2)N(C)C(=O)CS3)cc1C`: the Potency was 30.1 µM (active).

For the compound `O=C(O)c1ccc(CNC(=O)c2ccc3c(c2)C(=O)N(Cc2cccnc2)C3=O)cc1`, the “activity change, negative = inhibition” value was -5.76% (inactive).

As to `Cc1ccc(S(=O)(=O)N2CCN(C(=O)CCn3cncn3)CC2)cc1`, the “activity change, negative = inhibition” value is -0.576% (inactive).

As for `CCCCn1c(NC(=O)c2ccccc2Cl)c(C#N)c2nc3ccccc3nc21`, the Potency is 15.1 µM (active).

As to `CCC(=O)OCCNc1cc(Sc2nccn2C)c2nonc2c1[N+](=O)[O-]`, the Potency is 19 µM (active).

On to `CC1CCN(Cc2c(C(=O)N/N=C/c3cc(Cl)ccc3O)nnn2-c2nonc2N)CC1`, for which the “activity change, negative = inhibition” value was -5.21% (inactive).

In the case of `CCN(CC)c1ccc(NC2=C(Cl)C(=O)c3ccccc3C2=O)cc1`, the Potency is 23.9 µM (active).

As for `CCCCNc1c(-c2cccc(-c3ccc(OC)cc3)c2)nc2ccc(C)cn12`, the Potency was 37.9 µM (active).

`CCC(C)Sc1ccc(-c2nc3ccc(C)cn3c2NCc2ccccc2)cc1OC` (configuration not stated): the Potency was 21.3 µM (active).

As for `CCOC(=O)N1CCN(C(=O)c2ccc(NS(=O)(=O)c3ccc(C)cc3)cc2)CC1`, the “activity change, negative = inhibition” value is -10.8% (inactive).

Regarding `COc1ccc(-c2csc(NC(=O)c3ccccc3NS(=O)(=O)c3ccc(C)cc3)n2)cc1`, the Potency is 3.38 µM (active).

Turning to `CCCNc1c(NS(=O)(=O)c2ccc(Br)cc2)c(=O)oc2ccccc12`, the “activity change, negative = inhibition” value was -1.84% (inactive).

With `COc1ccc(NC(=O)CCC2CCCCC2)cc1S(=O)(=O)N1CCCCC1`, the Potency was 37.9 µM (active).

`Cc1ccccc1C(=O)N1CCN(c2ccc(NC(=S)NC(=O)c3ccco3)cc2)CC1`: the Potency was 21.3 µM (active).

For the compound `COc1ccc(C(NC(=O)c2c(F)c(F)c(F)c(F)c2F)c2ccccc2)cc1` (configuration not stated), the Potency is 26.9 µM (active).

In the case of `CCOc1ccnc2c1c(=O)n(Cc1cc(OC)cc(OC)c1)c(=O)n2C`, the “activity change, negative = inhibition” value is -3.23% (inactive).

`CCC(C)NC(=O)CN1C(=O)CSc2ccc(S(=O)(=O)N3CCCC3)cc21` (configuration not stated): the “activity change, negative = inhibition” value was -7.63% (inactive).

With `C=CCC1(CC=C)CCCN1C(=O)c1cc(COc2ccc(C)nc2)on1`, the Potency is 15.1 µM (active).

Turning to `Cc1cc(C)cc(OC(C)C(=O)NCCCn2ccnc2)c1` (configuration not stated), the “activity change, negative = inhibition” value was -1.84% (inactive).

For `Cc1ccc(CNC(=O)CSc2nnc3c(n2)[nH]c2ccccc23)cc1`, the “activity change, negative = inhibition” value is -0.519% (inactive).

As for `O=C(c1ccc2c(c1)N(Cc1ccccc1)C(=O)c1ccccc1S2)N1CCCC1`, the “activity change, negative = inhibition” value is -8.9% (inactive).

Turning to `O=[N+]([O-])c1cc(Br)c(O)c(/C=N/Nc2nnnn2-c2cccc3ccccc23)c1`, the Potency was 7.57 µM (active).

For `COc1ccccc1C(=O)Nc1nnc(SCC(=O)NC2CCCC2)s1`, the “activity change, negative = inhibition” value was -5.73% (inactive).

`CCn1nc(C)c(NC(=O)/C=C/c2ccc(OC)c(COc3ccc(Br)cc3)c2)c1C`: the “activity change, negative = inhibition” value is -15.9% (inactive).

For `COc1cc(NC(=O)Cn2nc(C(F)(F)F)c(Br)c2C)cc([N+](=O)[O-])c1`, the Potency is 26.9 µM (active).

In the case of `O=C(Nc1ccncc1)Nc1cc(Cl)ccc1Cl`, the “activity change, negative = inhibition” value is -11.4% (inactive).

With `CCOC(=O)COc1ccccc1/C=C\[N+](=O)[O-]`, the Potency is 30.1 µM (active).

For `CCOc1ccc(-n2c(SCC(=O)NC(C)CC)nc3n[nH]c(C)c3c2=N)cc1` (configuration not stated), the “activity change, negative = inhibition” value was -17.2% (inactive).

Take `N#Cc1nc(Cc2cccc3ccccc23)oc1NCc1ccc2c(c1)OCO2`: the “activity change, negative = inhibition” value is -8.9% (inactive).

With `Cc1cc(C(=O)COC(=O)c2ccc(O)cc2O)c(C)n1-c1ccccc1`, the Potency was 23.9 µM (active).

With `COc1ccc(-c2csc3ncn(Cc4ccccc4)c(=O)c23)cc1`, the “activity change, negative = inhibition” value is -4.81% (inactive).

On to `O=C(NC1CCOc2ccccc21)c1ccccn1` (configuration not stated), for which the “activity change, negative = inhibition” value was -1.38% (inactive).

Turning to `CC1CCCCN1C(=O)CSCC(=O)Nc1nc(-c2cccs2)cs1` (configuration not stated), the Potency was 30.1 µM (active).

In the case of `Cc1ccc(Nc2cc(C)nc3ccc(C)cc23)cc1`, the “activity change, negative = inhibition” value was -5.56% (inactive).

For the compound `Cc1nc2ccccc2n1CCOc1ccccc1`, the “activity change, negative = inhibition” value was -5.04% (inactive).

As to `CN(C)/C=C(/C(=O)c1ccc(Cl)cc1)S(=O)(=O)c1ccc(Cl)cc1`, the “activity change, negative = inhibition” value was -4.03% (inactive).

Turning to `CCn1c(=S)sc2c(=O)n(CC(=O)Nc3ccccc3OC)c(C)nc21`, the “activity change, negative = inhibition” value is -9.71% (inactive).

Regarding `O=C(NCCN1CCOCC1)c1c(Cl)cccc1Cl`, the “activity change, negative = inhibition” value was -6.48% (inactive).

For `CCSC1=NSC2=NC(=O)/C(=C\c3coc4ccccc4c3=O)C(=N)N12`, the Potency is 1.69 µM (active).

Turning to `O=C1S/C(=C\c2ccc(O)c([N+](=O)[O-])c2)C(=O)N1c1ccccc1Cl`, the Potency is 9.53 µM (active).

For the compound `O=C(O)c1ccccc1NS(=O)(=O)c1cccc(-n2sc3ccccc3c2=O)c1`, the Potency is 23.9 µM (active).

On to `O=C(c1ccc2c(c1)OCO2)N1CCN(S(=O)(=O)c2ccc(Cl)cc2)CC1`, for which the “activity change, negative = inhibition” value is -1.21% (inactive).

Take `CCOc1ccc(CCNC(=O)c2ccc3c(=O)[nH]c4c(C(=O)NC(C)C)sc(=S)n4c3c2)cc1`: the Potency was 6.01 µM (active).

For the compound `Cc1cc(C)n(C(=O)/C(C#N)=N/Nc2cc(Cl)cc(Cl)c2)n1`, the Potency was 4.78 µM (active).

Turning to `O=C1C(Nc2ccc(O)cc2)=C/C(=N/S(=O)(=O)c2cccs2)c2ccccc21`, the Potency is 30.1 µM (active).

(Values after PubChem BioAssay AID602292 (National Center for Advancing Translational Sciences (NCATS), 2012).)
